sEH activator – increases human soluble epoxide hydrolase activity. P34913. purified human sEH enzymatic activity, activator screen. activation, % at 2 µM. 0.04% of 91,000 active. AID 717; in the data active = activation above about 37%
PostGolgi ctrl – growth of the yeast control strain, post-Golgi counter-screen; efflux-deficient yeast background strain, growth absorbance A615, 16 h; AID 738; 5% of 98,000 active; inhibition, % at 10 µM
sEH inhibitor – inhibitors of human soluble epoxide hydrolase | P34913 | recombinant human sEH enzymatic activity assay | inhibition, % at 2 µM | 0.34% of 91,000 active; in the data active = inhibition above about 80%
PostGolgi yeast – growth inhibition of a yeast mutant, post-Golgi transport screen | 0.9% of 98,000 active | inhibition, % at 10 µM | AID 739 | post-Golgi transport phenotypic cell assay;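 also: yeast cells grown in 1536-well plates; yeast grown about 18 h at 30C before absorbance read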
Cav3 T inh – human Cav3.2 channel inhibition, primary screen. 4% of 100,000 active. B-score at 10 µM. Cav3.2-expressing cells, Fluo-4 calcium fluorescence FDSS; active compounds read low. O95180;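 active = single-dose well whose peak fluorescence ratio is a statistical outlier from its plate by either plate-standardised score or position-corrected B-score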
Target sequence (O95180 whole entry, looked up): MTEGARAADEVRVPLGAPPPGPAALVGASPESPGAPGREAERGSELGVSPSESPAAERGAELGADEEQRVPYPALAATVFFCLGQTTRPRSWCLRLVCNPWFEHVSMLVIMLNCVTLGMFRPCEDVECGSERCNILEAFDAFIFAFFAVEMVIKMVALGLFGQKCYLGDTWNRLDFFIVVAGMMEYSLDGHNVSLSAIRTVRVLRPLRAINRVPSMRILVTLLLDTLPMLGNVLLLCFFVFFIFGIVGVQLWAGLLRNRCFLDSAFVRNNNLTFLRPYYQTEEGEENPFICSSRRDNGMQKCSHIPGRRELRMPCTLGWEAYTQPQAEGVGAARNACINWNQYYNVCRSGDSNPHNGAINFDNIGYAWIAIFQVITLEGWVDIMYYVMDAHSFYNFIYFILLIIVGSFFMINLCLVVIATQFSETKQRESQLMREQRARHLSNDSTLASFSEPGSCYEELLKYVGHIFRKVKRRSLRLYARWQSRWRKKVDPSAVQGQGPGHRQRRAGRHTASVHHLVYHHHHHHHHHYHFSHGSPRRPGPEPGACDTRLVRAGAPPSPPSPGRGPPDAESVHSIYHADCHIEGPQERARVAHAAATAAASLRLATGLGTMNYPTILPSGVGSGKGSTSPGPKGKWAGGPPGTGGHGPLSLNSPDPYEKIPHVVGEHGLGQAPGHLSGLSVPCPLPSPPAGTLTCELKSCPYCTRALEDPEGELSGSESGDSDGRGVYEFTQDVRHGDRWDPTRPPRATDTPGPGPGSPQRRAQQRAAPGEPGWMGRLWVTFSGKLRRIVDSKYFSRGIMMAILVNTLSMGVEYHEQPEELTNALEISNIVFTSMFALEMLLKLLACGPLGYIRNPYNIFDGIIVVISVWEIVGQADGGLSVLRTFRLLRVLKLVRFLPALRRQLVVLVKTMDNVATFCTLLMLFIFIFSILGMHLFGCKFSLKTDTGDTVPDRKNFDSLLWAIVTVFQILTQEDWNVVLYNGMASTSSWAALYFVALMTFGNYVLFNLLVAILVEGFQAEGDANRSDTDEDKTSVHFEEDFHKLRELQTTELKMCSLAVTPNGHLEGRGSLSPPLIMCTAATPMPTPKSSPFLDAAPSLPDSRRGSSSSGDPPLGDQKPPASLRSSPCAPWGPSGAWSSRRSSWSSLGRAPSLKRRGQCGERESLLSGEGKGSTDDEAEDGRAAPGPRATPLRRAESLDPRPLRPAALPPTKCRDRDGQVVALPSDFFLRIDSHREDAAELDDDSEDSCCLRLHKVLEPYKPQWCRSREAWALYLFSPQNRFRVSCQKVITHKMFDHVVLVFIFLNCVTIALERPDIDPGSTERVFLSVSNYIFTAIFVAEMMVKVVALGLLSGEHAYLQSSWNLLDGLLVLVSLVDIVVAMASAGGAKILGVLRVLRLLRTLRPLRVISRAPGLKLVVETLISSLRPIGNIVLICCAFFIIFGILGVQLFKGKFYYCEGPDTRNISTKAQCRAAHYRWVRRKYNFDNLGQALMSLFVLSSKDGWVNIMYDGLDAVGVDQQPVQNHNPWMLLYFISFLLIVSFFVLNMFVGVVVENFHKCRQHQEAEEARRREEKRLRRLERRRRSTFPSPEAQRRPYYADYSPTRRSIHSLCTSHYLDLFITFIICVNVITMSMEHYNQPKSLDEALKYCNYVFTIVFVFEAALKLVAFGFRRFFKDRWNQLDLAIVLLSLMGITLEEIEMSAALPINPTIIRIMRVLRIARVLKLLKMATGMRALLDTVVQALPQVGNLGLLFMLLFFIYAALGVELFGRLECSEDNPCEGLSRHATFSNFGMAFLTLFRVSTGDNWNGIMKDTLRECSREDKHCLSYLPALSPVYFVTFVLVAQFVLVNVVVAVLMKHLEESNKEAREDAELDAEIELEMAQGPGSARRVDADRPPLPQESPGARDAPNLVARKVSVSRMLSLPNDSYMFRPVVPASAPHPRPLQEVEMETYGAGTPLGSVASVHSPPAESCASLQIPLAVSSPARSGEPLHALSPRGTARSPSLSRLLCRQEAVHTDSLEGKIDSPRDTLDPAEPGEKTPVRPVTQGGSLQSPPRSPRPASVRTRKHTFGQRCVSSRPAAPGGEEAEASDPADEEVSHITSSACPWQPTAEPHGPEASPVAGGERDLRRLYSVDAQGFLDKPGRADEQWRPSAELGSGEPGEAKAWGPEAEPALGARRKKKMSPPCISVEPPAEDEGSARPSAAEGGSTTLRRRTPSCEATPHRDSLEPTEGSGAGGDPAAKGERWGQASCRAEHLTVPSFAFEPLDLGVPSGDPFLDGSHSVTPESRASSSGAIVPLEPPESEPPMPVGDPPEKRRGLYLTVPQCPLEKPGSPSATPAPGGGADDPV
* = called active by the depositor; nt = not tested or not shown. Sampled rows, rich in hits. Any-hit rate of the full collection: about 7.8%. Rule as the data show it, unless noted: active = inhibition above about 30%; inactive = the rest.

SMILES | sEH activator | PostGolgi ctrl | sEH inhibitor | PostGolgi yeast | Cav3 T inh
CC(C)NC(=O)CSc1nc2ccccc2n1-c1ccccc1 | 4 | 3 | -5 | -7 | -1.1
Cc1nnc(NC(=O)Cn2cnc3c2c(=O)n(C)c(=O)n3C)s1 | 5 | nt | -5 | nt | 0.32
CCCCOCP(=O)(CCCC)COCCCC | 0 | -1 | -2 | -7 | -1.1
Cc1ccc(-c2nnc(N3CCN(C(=O)COc4ccccc4)CC3)c3ccccc23)cc1 | 13 | 50* | -15 | -1 | -7.4*
Cc1cc(C)c2cc(CN(Cc3ccc4c(c3)OCO4)Cc3nnnn3Cc3ccco3)c(=O)[nH]c2c1 | -9 | 15 | 7 | 4 | -0.98
C/C(N)=C(/C#N)C(=O)CSc1nc2ccccc2[nH]1 | -2 | 4 | 4 | 9 | -0.93
COCc1c(C(=O)N2CCN(c3ccc(C(F)(F)F)cn3)CC2)oc2ccccc12 | 9 | 12 | -9 | 3 | -4.7*
COc1ccc(/C=C/C(=O)NC(=S)NNC(=O)c2ccco2)cc1 | -6 | nt | 10 | nt | -5.3*
Cc1ccc(SC(C)C(=O)Nc2ncn[nH]2)cc1 (stereo not given) | -2 | -4 | 7 | 42* | -0.027
Cc1noc(C)c1CSc1nc2ccccc2c(=O)n1-c1ccccc1 | 4 | 18 | -3 | -6 | -2
COc1cc(OC)nc(NC2OC(=O)c3ccccc32)n1 (stereo not given) | -8 | 2 | 3 | -5 | 0.28
Cc1ccc(C)c(C(=O)COC(=O)c2ccccc2N2C(=O)C3C4CCC(C4)C3C2=O)c1 (stereo not given) | -7 | 4 | 9 | -1 | -2.9
CCNC(=O)[C@@H]1CCCN1C(=O)[C@H](CCCN=C(N)N)NC(=O)[C@H](CC(C)C)NC(=O)[C@@H](CC(C)C)NC(=O)[C@H](Cc1ccc(O)cc1)NC(=O)[C@H](CO)NC(=O)[C@H](Cc1c[nH]c2ccccc12)NC(=O)[C@H](Cc1cnc[nH]1)NC(=O)[C@@H]1CCC(=O)N1 | nt | nt | nt | nt | -0.55
CCOc1ccccc1NC(=O)C(=O)NCC1CCCN1CC (stereo not given) | 2 | 11 | 0 | -6 | 0.0066
CCOc1ccc(C(=O)CCc2nc3ccccc3s2)cc1 | -6 | 16 | 9 | -6 | -3.5
COc1ccc(N2C(=O)CSC23C(=O)N2c4c(cccc43)C(C)=CC2(C)C)cc1 (stereo not given) | -6 | 32* | 7 | 3 | -2
COc1cccc(N2[C@@H](CC(=O)O)c3ccc(/C=C/C(=O)O)cc3S2(=O)=O)c1 | nt | nt | nt | nt | -0.74
O=C(Nc1ccc(OCC(=O)N2CCC(Cc3ccccc3)CC2)cc1)c1ccco1 | -17 | 19 | 16 | 0 | -7.2*
Cc1cc(/C=N/n2cnnc2)c(C)n1-c1ccc(Cl)cc1Cl | 3 | 37* | -4 | 2 | -2.2
COC(=O)CNC(c1ccccc1)c1cc(C)ccc1NC(=O)CNC(=O)OCc1ccccc1 (stereo not given) | -3 | 21 | 5 | 1 | -7.2*
O=C(NCc1ccccc1)NC1CCCCC1 | -58 | -1 | 58 | 10 | 2.3
Cc1cccc(C)c1NC(=O)C(c1ccccc1)N1CCC2(CC1)OCCO2 (stereo not given) | -10 | nt | 13 | nt | -0.97
Cc1ccc(CSCCNC(=O)c2ccc(Cl)c(S(=O)(=O)N3CCOCC3)c2)cc1 | -73 | 14 | 74 | -8 | -7.4*
Cc1ccc(-c2nc(CS(=O)(=O)CC(=O)N3CCc4ccccc4C3)c(C)o2)cc1 | nt | 12 | nt | 11 | -9*
COC(=O)COc1ccc(S(=O)(=O)N2CCc3ccccc3C2)cc1C | 4 | 7 | -10 | -4 | nt
SMILES | sEH activator | PostGolgi ctrl | sEH inhibitor | PostGolgi yeast | Cav3 T inh
COCOc1ccc(C2CC(=O)c3c(OCOC)cc(OCOC)cc3O2)cc1 (stereo not given) | nt | nt | nt | nt | -0.27
Cc1cc(C(=O)N2CC(C)CC(C)C2)n(-c2ccccc2)n1 (stereo not given) | nt | 32* | nt | -1 | -0.075
CCn1c(CCNC(=O)c2cccs2)nnc1SCC(=O)Nc1nc(-c2ccccc2)cs1 | -12 | nt | 12 | nt | -7.5*
Cn1cccc1C(=O)C(=O)Nc1ccccc1 | 11 | 4 | -5 | 0 | 0.25
CC(=O)Oc1ccc(NC(=O)CSc2ccccc2)cc1 | -3 | 37* | 6 | -8 | 0.56
CC1=C(C(=O)Nc2ccccc2)C(c2ccccc2)N2C(=O)CSC2=N1 (stereo not given) | -4 | 13 | 5 | -3 | -11*
CC1=CC(C)(C)N(S(=O)(=O)c2ccc(C)cc2)c2ccccc21 | 0 | 32* | -3 | -7 | -3.9
CCc1cc2c(NCC3CCCO3)ncnc2s1 (stereo not given) | -5 | 5 | 6 | 10 | 0.4
Cc1cccc(-n2c(O)c(C=NCCCN3CCOCC3)c3ccccc3c2=O)c1 | 8 | 16 | -7 | -10 | 1.1
O=S(=O)(NCC(c1cccnc1)N1CCOCC1)c1cccs1 (stereo not given) | 5 | nt | -4 | nt | -0.039
COc1ccc2c(c1)C=C(C(=O)NCc1ccc(Cl)cc1)CO2 | -18 | 16 | 17 | 19 | -6.7*
CC(=O)N1CN(Cc2ccccn2)Cc2c1sc1c2CCCC1 | -2 | 36* | 2 | 2 | 0.44
CCc1ccccc1NC(=O)c1ccc(CN2CCC(Cc3ccccc3)CC2)cc1 | 4 | 7 | -1 | 0 | -7.8*
O=C(c1ccc(F)cc1)N1CCN(c2cc(=O)[nH]nc2-c2ccccc2)CC1 | -9 | 1 | 12 | -5 | 0.21
CN(C)c1nc(SCCOC(=O)Nc2ccccc2)nc(N(C)C)n1 | -5 | 13 | 4 | -6 | -4.7*
COc1ccc(-c2noc(CCC(=O)NCc3cccnc3)n2)cc1OC | nt | 6 | nt | -3 | 1.3
O=C(NCc1ccco1)C(c1ccco1)N(CCc1ccccc1)C(=O)Cn1nnc2ccccc21 (stereo not given) | 6 | 9 | -7 | -2 | -6.2*
CC(=O)NC(C)C(=O)OCC(=O)c1ccc(Cl)s1 (stereo not given) | 12 | 36* | -10 | 25 | 0.054
COc1ccc(S(=O)(=O)N[C@@H](Cc2ccc(Cl)cc2)C(=O)N2CC[C@@]3(O)CCCC[C@H]3C2)cc1 | 17 | 8 | -13 | 3 | -1.6
COc1ccc(Nc2nc(NC(C)(C)C)nc(N3CCCC3)n2)c(OC)c1 | 1 | 63* | 0 | 5 | -0.1
CCOC(=O)c1sc(NC(=O)CSc2nc(C)cc(C)n2)c(C#N)c1C | 6 | 25 | -7 | -7 | -1.9
C1CCC(c2nn3c(-c4n[nH]c5c4CCC5)nnc3s2)CC1 | 6 | 5 | -7 | 10 | 0.72
CN1CCN(C(=O)C2=C[C@H](c3ccccc3)C[C@H](OCc3ccc(CO)cc3)O2)CC1 | nt | nt | nt | nt | -2.5
COc1ccc(NS(=O)(=O)c2ccc(-n3nnc4ccccc43)c([N+](=O)[O-])c2)cc1 | -14 | 10 | 16 | -1 | -2
O=C(NCCc1ccccc1F)C1CCCN1S(=O)(=O)c1ccc2ccccc2c1 (stereo not given) | -3 | nt | 6 | nt | -1.9
SMILES | sEH activator | PostGolgi ctrl | sEH inhibitor | PostGolgi yeast | Cav3 T inh
Clc1ccc(OCCCc2nc(-c3ccncc3)no2)c(Cl)c1 | 5 | 95* | -4 | 92* | -1.3
CCOC(=O)n1c(=O)n(Cc2ccc(Cl)cc2Cl)c2ccccc21 | -6 | 34* | 6 | -11 | nt
COc1cc(CNCCO)cc(Br)c1OCc1cccs1 | 15 | 4 | -12 | 20 | 0.018
Cc1cc(N2CCC3(CC2)OCCO3)n2nc(C)c(-c3ccc(Cl)cc3)c2n1 | 10 | nt | -14 | nt | nt
CCCCC(c1nnnn1CC1CCCO1)N1CCN(c2cccc(C)c2C)CC1 (stereo not given) | -6 | 11 | 6 | -1 | -5.8*
O=S1(=O)CCC(SCc2nc3sccn3c2Br)C1 (stereo not given) | -3 | -3 | 2 | 9 | 0.032

Source: PubChem BioAssay (several laboratories)
